An excerpt weighted towards active compounds, which were near 7.8% of everything screened.
VACV mCherry inh – qHTS for Stage-Specific Inhibitors of Vaccinia Orthopoxvirus: mCherry Reporter Primary qHTS. 310,000 compounds, 0.63% hits. Vaccinia virus mCherry reporter infection, fluorescence. Potency, µM (highest dose often 36.5 µM), inactives show at the top dose activity change, negative = inhibition, usual class: inhibitors; calls by dose curve; tested in A549 cells; also: potency is read from the fitted curve at half-maximal effect; nearly all actives have a fitted effect of over 35% in size
VACV Venus inh – qHTS for Stage-Specific Inhibitors of Vaccinia Orthopoxvirus: Venus Reporter Primary qHTS | Vaccinia virus Venus reporter expression, fluorescence | Potency, µM (doses to about 36.5 µM), without a hit: at the highest dose activity change, negative = inhibition, usual class: inhibitors | 330,000 compounds, 0.46% hits | AID 720580, 2013; calls by dose curve; tested in A549 cells; also: potency is read from the fitted curve at half-maximal effect; nearly all actives have a fitted effect of over 30% in size
LASV entry inh – qHTS for Inhibitors of binding or entry into cells for Lassa Virus | Lassa virus pseudotype entry inhibition, cell reporter | 300,000 compounds, 1.2% hits | AID 540256, 2011 | Potency, µM (top dose mostly 37.9 µM), without a hit: at the highest dose activity change, negative = inhibition, hits mostly inhibitors; calls by dose curve; tested in HEK293 cells; also: potency is read from the fitted curve at half-maximal effect; nearly all actives have a fitted effect of over 50% in size
HCMV antiviral – qHTS Assay for inhibitors of the human cytomegalovirus (HCMV); HFF cells, HCMV-luciferase reporter, 72 h; stronger effect = lower value; 410,000 compounds, 4.5% hits; activity change, negative = inhibition, % at 57.5 µM; AID 1259415, 2018; in the data active = activity change below about -60%; inconclusive = no clear call, values can overlap the other calls; inactive = above about -39%
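Two compound doses tested in HFFs infected with HCMV-luciferase, MOI 1 PFU/cell, 72 h at 37C. Lysate luminescence read with OneGlo; data normalized against buffer-only and 10uM Salinomycin inhibitor controls.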
HCV inhibitor – qHTS Assay for Inhibitors of Hepatitis C Virus (HCV); Potency, µM (highest dose often 41.8 µM), without a hit: top-dose activity change, negative = inhibition, actives largely listed as inhibitors; AID 651820, 2012; Huh7.5.1 HCVcc-Cre infection, luciferase reporter, 44 h; 340,000 compounds, 3.4% hits; active = well fitted inhibition curve with a large enough effect; inconclusive = small, poorly fitted or top-dose-only effect, or another doubt; inactive = no such curve, though single readings can be large or run the other way; also: potency is read from the fitted curve at half-maximal effect
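Cells seeded at 1,000/well and cultured 4 h, then compounds added followed by HCVcc-Cre virus (~0.5 moi). After 44 h further culture, luciferase substrate was added, plates held 15 min at room temperature, and luminescence read for 15 sec.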
MARV entry inh – qHTS for inhibitors of binding or entry into cells for Marburg Virus. Marburg virus pseudotyped entry inhibition, cell reporter. Potency, µM (doses to about 37.8 µM), inactives show at the highest dose activity change, negative = inhibition, hits mostly inhibitors. 300,000 compounds, 1.8% hits; calls by dose curve; tested in HEK293 cells; also: potency is read from the fitted curve at half-maximal effect
* marks the source's active call; other numbers are inactive results; i = inactive; ? = inconclusive; / = not tested or not shown; [ ] = dose if it differs, or a comment. % is scaled to controls: 0 for no effect and ±100 for the full control effect.

SMILES	VACV mCherry inh	VACV Venus inh	LASV entry inh	HCMV antiviral	HCV inhibitor	MARV entry inh
COC(=O)c1nnc(SC)nc1C(=O)OC	/	/	/	/	/	-5%[14.2 µM]
CC(C(=O)Nc1cc(C(F)(F)F)ccc1Cl)n1nnc2sc3c(c2c1=O)CCCC3 (stereo unspecified)	-16%	-15%	2%[46.1 µM]	-17	/	12%[46.1 µM]
Cc1ccccc1NCC(=O)N=Nc1c(O)[nH]c2ccc([N+](=O)[O-])cc12	/	/	/	-83*	-22%	/
O=C(O)CCCCNCc1ccccc1	i	-10%	14%	-12	2%	14%
O=C(NCCCN1CCN(c2ccc(F)cc2)CC1)c1sc2ncccc2c1-n1cccc1	-9%	-8%	-2%[46.1 µM]	-19	/	/
CCOC(=O)c1ccc(N2C(=O)c3[nH]nc(-c4ccc(OCC)cc4)c3C2c2cccs2)cc1 (stereo unspecified)	?	?	?	-65*	/	?
COc1ccc2ncn(-c3cc(OC(C)c4ccccc4C(F)(F)F)c(C(N)=O)s3)c2c1 (stereo unspecified)	/	/	0.22µM*	/	/	/
CN(C(=O)CSc1nc2ccccc2o1)C1CCS(=O)(=O)C1 (stereo unspecified)	-4%	-4%	-7%	4	-9%	24%
CN1CCCN(C(=O)[C@@H]2C[C@@H](Sc3nc4ccccc4[nH]3)CN2Cc2ccc(OC(F)(F)F)cc2)CC1	-24%	-9%	/	/	/	/
COc1ccc(C=C(C#N)c2ccc(OC)cc2)cc1	-9%	-23%	?	-16	?	7.9µM*
CC(C)(C)CNC(=O)C1(C)CCN1C(=O)c1ccccc1CCc1ccccc1 (stereo unspecified)	3%	-21%	/	-15	/	/
CC(=O)Nc1ccc(Nc2nc(-c3ccccc3)nc3ccccc23)cc1	-33%	?	?	-94*	10µM*	?
Nc1nonc1-n1nnc(C(=O)N/N=C/c2cccc(O)c2)c1CN1CCCC1	-17%	-21%	-6%[46.1 µM]	-24	6%	3%[46.1 µM]
C#CCN(C[C@@H]1[C@@H](OC(=O)NCc2ccco2)[C@@H](OC(=O)NCc2ccco2)Cn2c(=O)n(CCCCCC)c(=O)n21)S(=O)(=O)c1ccc(C)cc1	-19%	-25%	/	-74*	/	/
O=c1[nH]c(=O)n(C2OC(CO)C(O)C2O)cc1F (stereo unspecified)	1µM*	?	2µM*	/	?	?
Cc1cc(C)c(NC(=O)CSc2nccn2Cc2ccco2)c(C)c1	i	-11%	11%[46.1 µM]	23	/	/
O=C(O)c1cc(-c2ccc(Cl)s2)nc2ccccc12	-10%	11%	?	-2	15%	11µM*
COc1ccc(Cl)cc1NS(=O)(=O)c1cc(Br)cc2c1N(C(=O)C1CC1)CC2	-9%	-5%	2%[46.1 µM]	3	/	22%[46.1 µM]
CCc1ccc(CNC(=O)c2ccc(CS(=O)(=O)Cc3ccccc3C)o2)cc1	-5%	2%	-23%[46.1 µM]	-6	/	/
CC(C)(C)NC(=O)C(c1ccc(O)cc1)N(C(=O)Cn1nnc(-c2ccc(F)cc2)n1)c1ccccc1F (stereo unspecified)	/	/	/	-12	4.5µM*	/
CCC(C)NC(=O)CSc1nc2c(sc3ccccc32)c(=O)n1CCc1ccccc1 (stereo unspecified)	-5%	-9%	0%[46.1 µM]	-33	/	/
CCn1c(-c2ccccc2F)nc2cc(NC(C)=O)cc(C(=O)NCC3CCOCC3)c21	i	-13%	/	/	/	/
COc1cc(-c2nc(-c3ccccc3)c(-c3cccs3)[nH]2)cc(OC)c1O	/	/	-10%	-2	10µM*	8%
Cc1ccc(OCC(=O)Nc2ccc(C)c(S(=O)(=O)N3CCCCC3)c2)c([N+](=O)[O-])n1	?	-26%	?	-19	?	1.1µM*
CC(=O)Nc1sc(N/N=C\c2ccc(O)cc2)nc1-c1cccs1	/	/	/	-27	7%	/
SMILES	VACV mCherry inh	VACV Venus inh	LASV entry inh	HCMV antiviral	HCV inhibitor	MARV entry inh
CCOc1ccc(CCNC(=O)c2cccc(N3CCCC3=O)c2)cc1OCC	-17%	-13%	-10%	-79*	-14%	-13%
CCCN1CNc2c(c(=O)[nH]c(=S)n2CCc2ccsc2)C1	-3%	-14%	/	/	/	/
O=C(c1ccco1)C(O)c1ccco1 (stereo unspecified)	i	-6%	/	-62*	-3%	/
O=C(Cn1c(=O)n(Cc2nc(-c3ccccc3)no2)c(=O)c2cc3c(cc21)OCO3)Nc1cccc(C(F)(F)F)c1	-3%	3%	27%[46.1 µM]	-3	/	/
Cn1c(-c2ccc(C#N)cc2)c(C#Cc2ccccc2)c2ccccc21	i	-8%	/	32	22µM*	/
COc1cc2c(cc1NC(=O)COC(=O)c1ccc(C(C)(C)C)cc1)oc1ccccc12	i	-5%	8%	-10	9%	17%[46.1 µM]
Cc1ccc(Cn2c(SCC(=O)NCc3ccccc3)nc3ccsc3c2=O)cc1	0%	-8%	-1%[46.1 µM]	?	/	/
CC(C)C[C@H]1CN(CCCC[C@H]2CNC(=O)C(=O)N2CCC2CCCCC2)C(=O)C(=O)N1CCC1CCCCC1	?	?	/	-108*	/	/
CCOc1ccc(NC(=O)CN2C(=O)C(C)SC(C)C2=O)cc1 (stereo unspecified)	0%	-8%	8%	-65*	6%	1%[46.1 µM]
Cc1ccccc1Nc1c(-c2ccc(N3CCOCC3)cc2)nc2ccc(Br)cn12	-18%	-9%	-26%[46.1 µM]	19	/	-13%[46.1 µM]
O=C(CN1C2=NCCCN2c2ccccc21)c1ccc([N+](=O)[O-])cc1	/	/	-14%	-66*	11µM*	?
O=C(CN1C2=NCCCN2c2ccccc21)c1cccc(Br)c1	?	-19%	?	0	?	?
CN(C)C(=O)c1ccc(-c2ccc3ncnc(NC4CCNCC4)c3c2)cc1	1%	-6%	/	/	/	/
N=c1c(C(=O)NC2CCCCC2)cc2c(=O)n3ccccc3nc2n1Cc1cccnc1	i	-10%	6%	5	?	3%[46.1 µM]
Cc1ccc(CN2C(=O)c3ccccc3NC2c2cc(Br)ccc2O)cc1 (stereo unspecified)	?	-15%	?	-79*	-16%	?
O=C(O)c1cccc(C(=O)O)c1S(=O)Cc1ccccc1 (stereo unspecified)	/	/	/	-66*	/	/
Cc1cc(C)c2nc(-c3ccccn3)cc(C(=O)NCc3ccc(S(N)(=O)=O)cc3)c2c1	-4%	-15%	?	-18	?	11µM*
Cc1cc(C)c(C)c(S(=O)(=O)NCc2ccncc2)c1C	-8%	-8%	?	-68*	7.1µM*	?
CCOc1ccc(CCNC(=O)c2ccc(C)c(S(=O)(=O)N3CCOCC3)c2)cc1OCC	-4%	-21%	?	-5	10µM*	?
Cc1cc(CC(=O)O)c(C)cc1CC(=O)O	/	-13%	0%	-6	10%	1%
O=C(CC(c1ccccc1)c1ccccc1)NCC1CCCO1 (stereo unspecified)	/	/	-1%	-100*	17%	18%

Source: PubChem
